High-throughput results as filed in PubChem BioAssay.
Y pestis TopoI: Yersinia pestis topoisomerase I inhibitors, primary screen, biochemical, cleavage product accumulation, plate reader, single point; DNA topoisomerase I (Yersinia pestis CO92); activity, % at 10 µM; Y. pestis Topo-I cleavage product accumulation; AID 504884, 2011; 360,000 compounds, 0.064% hits; in the data active = activity above about 50%, passing the limit was not always enough
PrP 5UTR inh: inhibition of PrP 5' UTR reporter expression | 340,000 compounds, 0.35% hits | inhibition, % (no concentration beside the values) | cell-based PrP 5' UTR mRNA reporter, plate reader; in the data active = inhibition above about 52%
Mtb hypoxia inh: PubChem AID 1159583; fluorescence inhibition, % (test concentration not listed); 300,000 compounds, 0.1% hits; M. tuberculosis hypoxia-regulated fluorescent reporter, fluorescence; in the data active = fluorescence inhibition mostly above about 23%, no sharp cut-off; inactive = mostly below about 17%
GDH-TPI counter-1: GDH-TPI coupling enzyme inhibitors, primary screen, artefact control for M. tuberculosis FBA inhibitor project, biochemical, absorbance, full deck; inhibition, % at 4.8 µM; GDH-TPI coupled enzyme counterscreen, NADH absorbance; AID 588335, 2011; 360,000 compounds, 1.2% hits; in the data active = inhibition above about 30%
FBA Mtb inh: Mtb FBA enzyme inhibitors, primary screen, biochemical, fluorescence, strain H37Rv; 360,000 compounds, 2.3% hits; AID 588726, 2011; Fructose-bisphosphate aldolase (Mycobacterium tuberculosis (strain ATCC 25618 / H37Rv)), …; purified M. tuberculosis FBA, fluorescence read-out; inhibition, % at 1 µM
Target sequence (P9WQA3 whole entry, looked up): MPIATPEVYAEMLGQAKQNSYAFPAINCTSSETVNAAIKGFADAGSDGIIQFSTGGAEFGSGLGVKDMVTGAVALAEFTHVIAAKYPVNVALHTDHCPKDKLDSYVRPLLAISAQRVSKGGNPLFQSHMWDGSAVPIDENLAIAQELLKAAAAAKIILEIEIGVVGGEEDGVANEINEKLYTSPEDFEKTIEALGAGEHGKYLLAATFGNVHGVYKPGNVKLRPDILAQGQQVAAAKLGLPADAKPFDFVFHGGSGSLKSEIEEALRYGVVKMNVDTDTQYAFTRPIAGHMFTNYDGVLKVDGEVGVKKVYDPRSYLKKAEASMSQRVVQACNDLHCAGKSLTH
PrPC surface inh: inhibitors of human cell surface prion protein PrPC, primary screen, cell-based, TR-FRET | Major prion protein (Homo sapiens), P04156 | TR-FRET read-out | inhibition, % at 13.8 µM | 370,000 compounds, 0.43% hits; in the data active = inhibition above about 24%
Mtb FBA inh conf: M. tuberculosis aldolase blockers, biochemical, fluorescence, strain H37Rv, confirmation | purified M. tuberculosis FBA, fluorescence read-out | 5,600 compounds, 78% hits | AID 651616, 2012 | shares compounds with FBA Mtb inh | inhibition, % at 1 µM
GDH-TPI counter-2: GDH-TPI coupling enzyme inhibitors, artefact control for M. tuberculosis FBA inhibitor project, biochemical, fluorescence, high throughput; shares compounds with FBA Mtb inh; GDH-TPI coupled enzyme counterscreen; inhibition, % at 1 µM; 5,600 compounds, 81% hits; AID 652141, 2013; in the data active = inhibition above about 10%
Large screens that a line does not name were inactive (follow-up assays come after a bar, where shown). Compounds with a hit are over-represented: about 3.8% of the library has one in this group of screens. Cut-off read from the data, not from the text of the source, unless noted: active = inhibition above about 27%; inactive = the rest.

Cc1ccc2nc(Cl)cc(=O)n2c1	FBA Mtb inh 45 (no result: Mtb hypoxia inh) | Mtb FBA inh conf 130 | GDH-TPI counter-2 88
O=C(Nc1nnc(-c2ccco2)o1)c1ccc(Cl)s1	none
O=C(Nc1cccnc1)c1ccc(-c2ccc(Cl)cc2)o1	none
CCCOC(=O)C1=C(C)NC2=C(C(=O)CC(C)(C)C2)C1c1ccc(N(C)C)cc1 (stereo unspecified)	none (no result: Mtb hypoxia inh)
O=C(O)c1ccc(C=NNc2ncc(Cl)cc2Cl)cc1	none (no result: Y pestis TopoI, PrP 5UTR inh, GDH-TPI counter-1, FBA Mtb inh, PrPC surface inh)
Cc1cc(C)c(C#N)c(SCc2nnc(-c3ccccc3[N+](=O)[O-])o2)n1	none
CCN(CC)C(=O)CSC1=NC(=Cc2ccco2)C(=O)N1c1ccc(OC)c(Cl)c1	none (no result: Y pestis TopoI, PrP 5UTR inh, GDH-TPI counter-1, FBA Mtb inh, PrPC surface inh)
Cc1cc(C)c2cc(C#N)c(NCCCNC(=O)CCC(=O)O)nc2c1	FBA Mtb inh 42.1 | Mtb FBA inh conf 44.3 | GDH-TPI counter-2 36.5
CC(Cn1cnc([N+](=O)[O-])n1)=NNC(=O)COc1ccccc1Cl	none (no result: Y pestis TopoI, PrP 5UTR inh, GDH-TPI counter-1, FBA Mtb inh, PrPC surface inh)
Fc1ccccc1C=Nn1c(COc2ccccc2)n[nH]c1=S	none (no result: Y pestis TopoI, PrP 5UTR inh, GDH-TPI counter-1, FBA Mtb inh, PrPC surface inh)
COc1ccc(OC)c(S(=O)(=O)NN=C(C)c2c[nH]c3ccccc23)c1	none (no result: Y pestis TopoI, PrP 5UTR inh, GDH-TPI counter-1, FBA Mtb inh, PrPC surface inh)
Clc1ccc(/C=C/c2nc3ccccc3[nH]2)cc1	GDH-TPI counter-1 39, FBA Mtb inh 53 | Mtb FBA inh conf active | GDH-TPI counter-2 124
O=C(NN=Cc1ccc(Cl)cc1)Nc1ccccc1	none (no result: Y pestis TopoI, PrP 5UTR inh, GDH-TPI counter-1, FBA Mtb inh, PrPC surface inh)
COC(=O)[C@@]12CCCN1C(c1ccc(-c3ccc(F)cc3)c(OC)c1)C1C(=O)N(C)C(=O)C12 (stereo partly specified)	none (no result: Y pestis TopoI, PrP 5UTR inh, GDH-TPI counter-1, FBA Mtb inh, PrPC surface inh)
C(=NNc1nncn1N=Cc1ccco1)c1ccco1	none (no result: Y pestis TopoI, PrP 5UTR inh, GDH-TPI counter-1, FBA Mtb inh, PrPC surface inh)
Cc1cc(C(=O)COC(=O)c2nccnc2N)c(C)n1C	FBA Mtb inh 62 | Mtb FBA inh conf inactive | GDH-TPI counter-2 inactive
CN(C)c1ccc(C(=O)NCc2ccc3c(c2)OCO3)cc1	none
CCN(CC)c1nc2cc(OC)ccc2cc1C#N	FBA Mtb inh 32 | Mtb FBA inh conf 50 | GDH-TPI counter-2 35
CC[C@]12c3[nH]c4cc(CCC(=O)N(C)C)ccc4c3CCN1C(=O)[C@@H](CC(=O)NCCc1ccccn1)C[C@@H]2C(=O)N1CCN(C(=O)c2ccco2)CC1	none
NS(=O)(=O)c1ccc(CCNC(=O)c2cc(-c3cccs3)nc3ccccc23)cc1	FBA Mtb inh 98.9 | Mtb FBA inh conf active | GDH-TPI counter-2 active
CCn1c(=O)c2cc(C(=O)NCCN(C)C)sc2c2ccccc21	FBA Mtb inh 62 | Mtb FBA inh conf 105 | GDH-TPI counter-2 89
O=C(O)CCc1nn2c3ccccc3n(Cc3ccccc3)c2nc1=O	FBA Mtb inh 36 | Mtb FBA inh conf inactive | GDH-TPI counter-2 inactive
CCCN(CCC)CCNC(=O)c1cc2c(=O)n(CC)c3ccccc3c2s1	FBA Mtb inh 28 | Mtb FBA inh conf 63 | GDH-TPI counter-2 55
O=c1nc(-c2ccccc2)n(-c2ccccc2)[nH]1	FBA Mtb inh 39 | Mtb FBA inh conf 157 | GDH-TPI counter-2 129
Oc1cccc(NC(=S)Nc2ccc(SC(F)F)cc2)c1	none
O=C(CNC(=O)C1CCCCC1)OCc1cc(=O)oc2ccc3ccccc3c12	FBA Mtb inh 43 | Mtb FBA inh conf inactive | GDH-TPI counter-2 inactive
CCC(C)NC(=O)CCc1c(C)nc2c(c(C)nn2-c2ccccc2)c1C (stereo unspecified)	FBA Mtb inh 44.4 | Mtb FBA inh conf 50.5 | GDH-TPI counter-2 33.9
O=C1NC(=O)c2c(NC(=O)C3CCCO3)cccc21 (stereo unspecified)	FBA Mtb inh 36 | Mtb FBA inh conf 97 | GDH-TPI counter-2 88
O=C1c2ccccc2C(=O)N1OS(=O)(=O)c1ccc(F)cc1	none
